Structures are written as SMILES. Hit rate of the full screen: of about 310,000 compounds, about 14,000 (4.5%) showed an effect of 50% or more. Effects have a minus sign here. The sample as a whole holds a higher share of strong results than the screen did.
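Further: peak tail current of the secondary pulse compared with the same well before compound.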

The target in this assay is human ether-à-go-go-related gene (hERG) potassium channel (human, UniProt Q12809). In words: primary screen, population patch clamp on CHO cells stably expressing hERG; higher = less effect of the substance.
Chain of human ether-à-go-go-related gene (hERG) potassium channel (Q12809 whole entry, looked up): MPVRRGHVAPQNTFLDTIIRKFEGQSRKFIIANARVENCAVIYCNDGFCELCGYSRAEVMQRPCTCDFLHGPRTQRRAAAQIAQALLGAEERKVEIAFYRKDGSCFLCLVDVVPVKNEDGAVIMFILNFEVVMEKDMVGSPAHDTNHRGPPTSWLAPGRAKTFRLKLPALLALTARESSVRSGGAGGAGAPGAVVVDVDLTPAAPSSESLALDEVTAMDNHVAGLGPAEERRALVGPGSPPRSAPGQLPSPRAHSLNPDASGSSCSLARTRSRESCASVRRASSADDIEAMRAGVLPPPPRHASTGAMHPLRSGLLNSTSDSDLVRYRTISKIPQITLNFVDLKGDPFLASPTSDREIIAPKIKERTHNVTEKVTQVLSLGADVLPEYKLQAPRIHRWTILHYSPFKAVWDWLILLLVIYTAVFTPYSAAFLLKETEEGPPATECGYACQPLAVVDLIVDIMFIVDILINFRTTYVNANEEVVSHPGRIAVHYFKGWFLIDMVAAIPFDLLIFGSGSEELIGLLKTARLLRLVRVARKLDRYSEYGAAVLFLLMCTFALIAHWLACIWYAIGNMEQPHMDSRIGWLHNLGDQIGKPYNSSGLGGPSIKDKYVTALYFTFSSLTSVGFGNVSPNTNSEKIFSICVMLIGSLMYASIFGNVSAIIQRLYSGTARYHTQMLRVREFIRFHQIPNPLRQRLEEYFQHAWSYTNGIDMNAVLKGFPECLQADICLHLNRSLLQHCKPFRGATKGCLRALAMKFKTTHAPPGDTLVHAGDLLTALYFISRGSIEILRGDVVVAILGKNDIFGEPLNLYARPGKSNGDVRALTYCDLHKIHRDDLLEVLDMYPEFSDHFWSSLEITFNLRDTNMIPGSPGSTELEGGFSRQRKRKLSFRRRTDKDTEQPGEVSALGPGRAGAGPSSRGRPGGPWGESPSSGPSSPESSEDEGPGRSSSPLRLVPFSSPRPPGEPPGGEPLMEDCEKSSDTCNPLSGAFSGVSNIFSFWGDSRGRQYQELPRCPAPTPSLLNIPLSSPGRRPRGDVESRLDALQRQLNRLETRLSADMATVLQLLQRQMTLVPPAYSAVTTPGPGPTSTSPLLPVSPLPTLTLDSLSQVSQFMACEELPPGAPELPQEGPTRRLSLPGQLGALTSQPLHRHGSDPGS
For `Cc1cccc(NC(=O)c2cc3c(=O)n4ccccc4nc3n(CC(C)C)c2=N)c1`, the “hERG current change (%, negative = inhibition) at 10uM” value is -78%.
For `COc1ccc(S(=O)(=O)NCC(c2cccnc2)N2CCN(C)CC2)cc1OC` (centres unmarked) the value was 10.7%.
With `COCCNC(=O)c1cc2c(-c3ccccc3F)nn(C)c2s1`, the “hERG current change (%, negative = inhibition) at 10uM” value is -6.2%.
The same measure for `O=C(CCCNC(=O)/C(=C\c1ccccc1F)NC(=O)c1ccccc1)OCc1ccccc1`: -9.13%; for `O=c1c2ccccc2[nH]c(=S)n1CCCN1CCC(Cc2ccccc2)CC1`: -73.6%; for `CCOc1cc(NC(=S)NCC(C)C)c(OCC)cc1NC(=O)c1cccs1`: 13.2%.
For `COc1ccc(Cl)cc1C(=O)NCC(c1ccco1)N(C)C` (centres unmarked) the value was -4.19%; for `CN(Cc1nc2ccc(F)cc2[nH]1)Cc1nc(CC2CC2)no1`, -12.3%; for `CCN1CCCc2cc(CN(CCN3CCOCC3)C(=S)Nc3ccc(C)cc3)ccc21`, -8.41%.
The same measure for `CCOC(=O)c1cc(C(C)=O)c(=O)[nH]c1C`: 12%; for `CC1CCC(NC(=O)c2ccc3snnc3c2)CC1` (centres unmarked): 21.3%.
Regarding `Cc1c(NC(=S)N/N=C/C=C/c2ccccc2)c(=O)n(-c2ccccc2)n1C`, the “hERG current change (%, negative = inhibition) at 10uM” value is reported as 11.2%.
Regarding `CCc1cc(=O)oc2c3c(cc(OCC(=O)NCc4ccncc4)c12)OC(C)(C)CC3`, the “hERG current change (%, negative = inhibition) at 10uM” value was -34.4%.
In the case of `Cc1ccc2[nH]c(C(=O)O)c(NC(=O)CN3CCN(c4cccc(C)c4C)CC3)c2c1.Cl`, the “hERG current change (%, negative = inhibition) at 10uM” value is on record as 13.1%.
As to `CC(C)C(NC(=O)CN(c1cccc(F)c1)S(C)(=O)=O)C(C)C`, the “hERG current change (%, negative = inhibition) at 10uM” value is 1.21%.
The same measure for `COc1ccc(S(=O)(=O)N(CCC(=O)O)Cc2ccccc2)cc1`: 13.7%; for `CCCCNCCCOc1cc(Cl)ccc1Cl.O=C(O)C(=O)O`: -54.3%; for `COc1ccc(C(=O)CN2CCN(CCN3C(=O)c4cccc5cccc(c45)C3=O)CC2)cc1`: -26.5%.
As to `CC(=O)Nc1ccccc1C(=O)C(=O)Nc1cccc(C(=O)NCc2ccccc2)c1`, the “hERG current change (%, negative = inhibition) at 10uM” value was -32.6%.
The same measure for `O=C(c1ccc(Cl)cc1)N1CCN(S(=O)(=O)/C=C/c2ccccc2)CC1`: -54.8%.
The same measure for `CC(NC(=O)c1ccco1)c1ccc(-n2ccnc2)cc1` (centres unmarked): -37%; for `CSCCC(NC(=O)c1ccccc1Cl)C(=O)NC1CCN(Cc2ccccc2)CC1` (centres unmarked): -50.1%.
On to `O=C(N/C(=C/c1ccccc1F)C(=O)N1CCCCC1)c1ccccc1`, for which the “hERG current change (%, negative = inhibition) at 10uM” value is recorded as 10.1%.
Take `CC(C)N=c1cc2n(-c3ccc(Cl)cc3)c3ccccc3nc-2cc1Nc1ccc(Cl)cc1`: the “hERG current change (%, negative = inhibition) at 10uM” value is reported as 35.9%.
The same measure for `COc1ccc(N2CCN(C(=O)CN3C(=O)C4CC=CCC4C3=O)CC2)cc1` (centres unmarked): 12.3%; for `COc1cc(C(=O)N2CCN(C(=O)C(Cc3cc(C)ccc3C)NC(C)=O)CC2)cc(OC)c1OC` (centres unmarked): -14.4%; for `Cc1cc(NC(=O)c2cc3n(n2)C(C(F)(F)F)CC(c2ccco2)N3)no1` (centres unmarked): 4.63%.
For `CCc1[nH]c(=S)c(C#N)c2c1CCCC2` the value was 14.9%; for `C=CCOCCN(CC)CC`, -21.3%; for `COc1ccc(C2CC(c3cccs3)=NN2C(=O)CSc2nc3ccccc3s2)cc1` (centres unmarked), -6.91%.
For `Cc1ccc(S(=O)(=O)N2CCN(C(=O)CCC(=O)NCc3cccc(C(F)(F)F)c3)CC2)cc1` the value was -54.2%; for `COc1ccc2c(c1)cc(C(=O)O)n2C`, -6.02%.
Consider `Cc1ccc(NC(=O)c2ccc3c(c2)OCO3)cc1Cl`, for which the “hERG current change (%, negative = inhibition) at 10uM” value is on record as -2.98%.
For the compound `Br.C=CCn1c(C)csc1=Nc1ccc(C(=O)O)cc1`, the “hERG current change (%, negative = inhibition) at 10uM” value was 13.5%.
The same measure for `Nn1c(SCC(=O)Nc2ccc3c(c2)OCO3)nnc1C1CC1`: 7.91%.
With `CCOC(=O)c1ccc(NC(=O)CCc2nnc3ccc(N4CCCC4)nn23)cc1`, the “hERG current change (%, negative = inhibition) at 10uM” value is listed as 5.84%.
The same measure for `CO/N=C(\C(=O)N[C@@H]1C(=O)N2C(C(=O)[O-])=C(COC(N)=O)CS[C@H]12)c1ccco1.[Na+]`: 18.9%; for `CCN(CCCNC(=O)CC1Oc2ccc(C)cc2NC1=O)Cc1ccccc1` (centres unmarked): -61.5%; for `O=C(CSc1nc2c(c(C(F)(F)F)n1)CCc1ccccc1-2)NCc1ccc(F)cc1`: 14.2%.
For `CCS(=O)(=O)NCC(c1ccco1)N1CCN(c2ccccc2F)CC1` (centres unmarked) the value was -1.69%; for `COc1ccccc1NS(=O)(=O)c1ccc(Cl)c(NC(=O)c2sc3cc(Cl)ccc3c2Cl)c1`, 22.1%; for `CC1=C2[C@@H]3OC(=O)[C@H](C)C3CC[C@@]2(C)C=CC1=O` (some centres unmarked), 27.7%.
As to `COc1cc(OC)c2c(-c3ccccc3)cc(=O)oc2c1C(CCN1CCCC(C)C1)c1ccc2c(c1)OCO2` (centres unmarked), the “hERG current change (%, negative = inhibition) at 10uM” value is -48.8%.
For `CCCCOc1ccccc1C(=O)NNC(=S)NC(=O)c1ccccc1[N+](=O)[O-]` the value was 3.48%; for `O=C(CNCCc1ccc(F)cc1)Nc1cc(F)ccc1F.O=C(O)C(=O)O`, -19.9%.
Consider `CCc1nnc(NC(=O)C(=O)NCCOC(=O)c2ccccc2Cl)s1`, for which the “hERG current change (%, negative = inhibition) at 10uM” value is 5.68%.
Take `O=C1c2ccccc2C(=O)N1OCc1ccccc1[N+](=O)[O-]`: the “hERG current change (%, negative = inhibition) at 10uM” value is listed as 23.7%.
The same measure for `O=C(CN1CCN(C(=O)c2cccs2)CC1)Nc1ccc(Br)cc1`: -71.8%; for `CCC(=O)c1ccc(OCC(=O)NCC2(N3CCCCC3)CCCCC2)cc1`: -51.5%.
Turning to `O=C(c1ccc2c3c(cccc13)CC2)C1CCCN(Cc2cccnc2)C1` (centres unmarked), the “hERG current change (%, negative = inhibition) at 10uM” value is reported as -63.4%.
In the case of `CCCn1nnnc1NC(=O)COc1ccc(CC)cc1`, the “hERG current change (%, negative = inhibition) at 10uM” value is reported as -3.02%.
For `Cn1c(N)c(C(=O)COC(=O)COc2ccc(Br)cc2)c(=O)n(C)c1=O` the value was -72.6%; for `Brc1csc(C=Nc2ccc3c(c2)OCCOCCOCCOCCO3)c1`, -73.5%.
For `c1ccc2c(CNc3ccc(CNc4ncn[nH]4)cc3)cccc2c1` the value was 1.99%; for `Cc1ccc(OCCNC(=O)C2CC(=O)N(c3ccc(C)cc3)C2)cc1` (centres unmarked), -4.5%; for `COCCn1c(SCC(=O)Nc2ccc(C(C)=O)cc2)nc2c([nH]c3ccccc32)c1=O`, 1.97%.
The same measure for `Cc1ccc(OCC(=O)O/N=C(\N)Cc2ccc([N+](=O)[O-])cc2)cc1C`: -32.7%; for `CN(Cc1ccc(OC(F)F)cc1)Cc1nc2c(Br)cc(Br)cc2c(=O)[nH]1`: -5.29%; for `O=C(Cn1cc2c(n1)CCCCC2)N1CCCCC1`: 2.46%.
Turning to `COc1ccc(OCC(=O)N(Cc2ccc(C)o2)C2CCS(=O)(=O)C2)cc1` (centres unmarked), the “hERG current change (%, negative = inhibition) at 10uM” value was -19.5%.
The same measure for `Cc1cccn2c(=O)c3cc(C(=O)NCC(C)C)sc3nc12`: -3.21%; for `Cc1ccc(C(C)C)c(O)c1`: 19.7%; for `COP(=O)(OC)/C(C=O)=N/Nc1ccc([N+](=O)[O-])cc1`: -36.3%.
For `CCCn1c(N)c(Sc2ccc([N+](=O)[O-])cc2)c(=O)n(CCC)c1=O` the value was -83.8%; for `CCNC(=S)N/N=C/c1cccs1`, 6.26%; for `COc1ccc(N(CC(O)CN2C(=O)NC(C)(C)C2=O)S(=O)(=O)c2ccc(C)cc2)cc1` (centres unmarked), -11.6%.
`CSc1ccc(/C=N/NC(=O)CN2CCN(Cc3ccccc3)CC2)cc1`: the “hERG current change (%, negative = inhibition) at 10uM” value was -74.6%.
As for `Cc1cc(-c2nnc3n2N=C(c2ccc(F)cc2)CS3)n[nH]1`, the “hERG current change (%, negative = inhibition) at 10uM” value was -60.3%.
Regarding `CCOc1ccc(CCNC(=O)C2CCCN(c3nn4c(=O)cc(C)nc4s3)C2)cc1` (centres unmarked), the “hERG current change (%, negative = inhibition) at 10uM” value turned out to be -24.2%.
The same measure for `NC(=O)COC(=O)c1ccccc1SCC(=O)NC1CCCCCCC1`: 12%; for `COc1ccccc1C(=O)Nn1c(-c2cccs2)nc2ccccc2c1=O`: -2.66%.
The same measure for `O=C(NCc1cccnc1)NC(=O)c1ccc(Cl)cc1`: 3.09%.
For the compound `Cc1ccc(-c2noc(CSc3nnc(-c4ccncc4)n3-c3ccc(C)cc3)n2)cc1`, the “hERG current change (%, negative = inhibition) at 10uM” value is listed as -42.9%.
For `CC(=O)n1cc([C@@H]2C=C(C(=O)Nc3ccccc3)O[C@H](OCCCCO)C2)c2ccccc21` the value was -54.5%; for `O=C(c1c(Cl)cccc1Cl)N1CCN(c2cccc3[nH]ccc23)CC1`, 22.3%; for `COc1ccccc1CNC(=O)c1cc(-c2ccccc2)nn1CC1CC(c2cccnc2)=NO1` (centres unmarked), -71.2%.
For `COc1ccc(/C=C/C(=O)OCC(=O)Nc2cc(C(N)=O)cc(C(N)=O)c2)cc1` the value was 18.2%; for `Cc1nc(C)c(-c2ccc(SCc3cccc(F)c3)nn2)s1`, -50.6%.
Regarding `CNC(=S)N(Cc1cc2cc(C)cc(C)c2[nH]c1=O)C1CCCC1`, the “hERG current change (%, negative = inhibition) at 10uM” value was found to be -3.94%.
As to `CN1C2C=C(N(C(=O)c3ccc(Cl)cc3)c3ccccc3)CC1CC2.Cl` (centres unmarked), the “hERG current change (%, negative = inhibition) at 10uM” value is reported as -74%.
The same measure for `CC(C)Oc1cccc(C(=O)C2CCCN(Cc3ccon3)C2)c1` (centres unmarked): -3.37%; for `COc1ccc(OC)c(NS(=O)(=O)c2cc(OC)ccc2OC)c1`: -2.14%; for `OCCOCCn1c(CCNc2nc(-c3ccc(Cl)cc3)cs2)nc2cc(Cl)c(Cl)cc21`: 3.83%.
For `Cc1cccc(OCCCC(=O)Nc2ccc(S(=O)(=O)N3CCCC3)cc2)c1` the value was -21.3%.
As to `Cc1ccc(C(=O)c2sc3c(c2N)c(=O)[nH]c(=O)n3CCc2ccccc2)cc1`, the “hERG current change (%, negative = inhibition) at 10uM” value was 12.2%.
For `Cc1ccc(-n2c(=O)[nH]cc(C(=O)Nc3ccc4c(c3)OCCO4)c2=O)cc1` the value was 18.3%; for `Cc1sc2c(c1C)C(O)=C(C(=O)Nc1ccccc1)S(=O)(=O)N2C`, 4.91%.
Take `Cc1cc(C)c2cc(CN(Cc3cccnc3)C(=O)c3ccc(F)cc3)c(Cl)nc2c1`: the “hERG current change (%, negative = inhibition) at 10uM” value is listed as -64.7%.
For `O=C(CCCN1C(=O)c2ccccc2C1=O)NCCCN1CCOCC1` the value was 20.3%; for `CCN1CCc2c(sc(NC(=O)C3CCCCC3)c2C(=O)OC)C1.Cl`, -17.4%; for `CC(C)NC(=O)/C(=C\c1cccc([N+](=O)[O-])c1)NC(=O)c1ccccc1`, -18.1%.
For `CC(C)C(=O)Nc1ccc2c(c1)C(=O)NC2=O` the value was 14.3%.

The record behind these values is article PMC4336329 (PLoS ONE, 2015).
